{
  "source": "PubChem BioAssay (Tox21)",
  "note": "Inconclusive results are not listed. Values without a mark were called inactive. Activity calls are given as the source filed them. Calls come from the whole dose curve; as a rule, active = well fitted inhibition curve with a large enough effect in the repeat runs; inconclusive = weak or mixed curves; inactive = no such curve, though single readings can be large or run the other way. % is set by controls: 0 for no effect and ±100 for the full control effect; potency is the fitted concentration of half-maximal effect.",
  "data": [
    {"target": "Cytochrome P450 2D6 (Homo sapiens) (UniProt P10635)", "sequence (P10635 whole entry, looked up)": "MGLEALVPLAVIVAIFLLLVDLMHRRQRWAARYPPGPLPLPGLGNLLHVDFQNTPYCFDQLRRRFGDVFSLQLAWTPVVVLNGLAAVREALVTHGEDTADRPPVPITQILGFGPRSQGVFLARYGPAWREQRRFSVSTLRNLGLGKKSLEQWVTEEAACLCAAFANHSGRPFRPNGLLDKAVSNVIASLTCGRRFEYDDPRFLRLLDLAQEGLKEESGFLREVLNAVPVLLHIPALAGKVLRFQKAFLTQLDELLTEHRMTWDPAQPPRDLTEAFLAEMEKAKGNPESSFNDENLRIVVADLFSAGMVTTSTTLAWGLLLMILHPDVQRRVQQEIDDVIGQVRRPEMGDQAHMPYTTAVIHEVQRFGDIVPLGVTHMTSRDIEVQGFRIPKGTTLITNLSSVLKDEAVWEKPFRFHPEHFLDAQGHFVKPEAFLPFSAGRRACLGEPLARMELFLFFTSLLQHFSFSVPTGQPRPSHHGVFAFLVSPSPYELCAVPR", "assay": "Cytochrome P450 Family 2 Subfamily D Member 6 (CYP2D6) small molecule antagonists: luciferase reporter qHTS assay (AID 1671196); note: nearly all actives have a fitted effect of over 50% in size", "settings": "P450-Glo CYP2D6 enzyme assay, luciferin luminescence, 1 h; series mostly up to 115 µM; activity change, negative = inhibition: at the top concentration", "how_it_was_run": "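CYP2D6 enzyme–substrate mix was held with compound for 10 min at room temperature, then NADPH regeneration solution was added and the reaction ran 1 h at room temperature. Luciferin product was detected by luminescence after 20 min with detection reagent.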", "values": [
      {"smiles": "CCCCS", "activity change, negative = inhibition": "-1.11%"},
      {"smiles": "COCc1nnc(-c2ccc[n+]([O-])c2)n1-c1c(Cl)c(Cl)cc2[nH]c(=O)c(=O)[nH]c12", "activity change, negative = inhibition": "-8.69%"},
      {"smiles": "Cc1ccc(Br)cc1", "activity change, negative = inhibition": "-5.5%"},
      {"smiles": "COc1ccc(Cl)cc1C", "activity change, negative = inhibition": "-3.76%"},
      {"smiles": "CCC(=O)OCCOc1ccccc1", "activity change, negative = inhibition": "1.29%"},
      {"smiles": "NNC(=O)OCc1ccccc1", "activity change, negative = inhibition": "-13.8%"},
      {"smiles": "CCCC(=O)C(CC)Sc1ccoc1C", "note": "(stereo unspecified)", "activity change, negative = inhibition": "-1.68%"},
      {"smiles": "COC(C)(C)CC(C)=O", "activity change, negative = inhibition": "-23.8%"},
      {"smiles": "COC(=O)c1ccc(NC(C)=O)cc1OC", "activity change, negative = inhibition": "-9.88% [at 53 µM]"},
      {"smiles": "CC(C)(C)NCC(O)COc1cccc2c1CCC(=O)N2", "note": "(stereo unspecified)", "activity change, negative = inhibition": "-7.99% [at 53 µM]"},
      {"smiles": "C[Si](C)(C)O[Si](O)(O)O", "activity change, negative = inhibition": "-6.3%"},
      {"smiles": "Cc1cc(C)c(N)c(Cl)c1", "activity change, negative = inhibition": "-13.8%"},
      {"smiles": "CC(C)C[P+](C)(CC(C)C)CC(C)C", "Potency": "0.568 µM (active)"},
      {"smiles": "C/C=C/C(=O)CCCC", "activity change, negative = inhibition": "-13.5%"},
      {"smiles": "C/C(Cl)=C/CCl", "activity change, negative = inhibition": "-12.4%"}
    ]},
    {"target": "Cytochrome P450 2C19 (Homo sapiens) (UniProt P33261)", "sequence (P33261 whole entry, looked up)": "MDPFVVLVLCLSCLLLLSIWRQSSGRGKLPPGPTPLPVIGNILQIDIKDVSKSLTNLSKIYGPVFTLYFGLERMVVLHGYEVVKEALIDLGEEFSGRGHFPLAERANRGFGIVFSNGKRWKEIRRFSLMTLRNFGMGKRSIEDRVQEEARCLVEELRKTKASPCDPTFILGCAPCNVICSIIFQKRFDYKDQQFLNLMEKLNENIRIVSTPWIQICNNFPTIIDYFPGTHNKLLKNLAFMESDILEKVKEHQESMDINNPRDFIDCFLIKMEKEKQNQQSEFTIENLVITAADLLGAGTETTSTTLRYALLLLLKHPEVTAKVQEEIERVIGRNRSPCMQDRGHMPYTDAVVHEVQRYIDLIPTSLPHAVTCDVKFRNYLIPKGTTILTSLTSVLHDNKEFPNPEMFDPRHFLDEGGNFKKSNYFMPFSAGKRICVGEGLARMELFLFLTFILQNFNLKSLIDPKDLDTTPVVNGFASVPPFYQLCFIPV", "assay": "Cytochrome P450 Family 2 Subfamily C Member 19 (CYP2C19) small molecule antagonists: luciferase reporter qHTS assay (AID 1671197); note: nearly all actives have a fitted effect of over 65% in size", "settings": "P450-Glo CYP2C19 enzyme, luciferin luminescence, 1 h; series mostly up to 115 µM; activity change, negative = inhibition: at the top concentration", "how_it_was_run": "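P450-Glo CYP2C19 system: enzyme-substrate mix with compound 10 min at room temperature, then NADPH regeneration solution, 1 h at 37C. Proluciferin-to-luciferin conversion detected by luminescence after 20 min with detection reagent; ketoconazole as positive control.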", "values": [
      {"smiles": "CC(=O)Nc1ccc(S(=O)(=O)Nc2cc(C)on2)cc1", "activity change, negative = inhibition": "-16% [at 52.9 µM]"},
      {"smiles": "Cc1cc2c(cc1CC(=O)c1sccc1S(=O)(=O)Nc1onc(C)c1Cl)OCO2", "Potency": "8.71 µM (active)"},
      {"smiles": "CCCC(=O)OC", "activity change, negative = inhibition": "1.05%"},
      {"smiles": "c1coc(Cn2cccc2)c1", "activity change, negative = inhibition": "11.4%"},
      {"smiles": "CCOC(=O)[C@H](CCc1ccccc1)N[C@H]1CS[C@H](c2cccs2)CN(CC(=O)O)C1=O", "activity change, negative = inhibition": "-12.8% [at 52.9 µM]"},
      {"smiles": "Cc1cc(O)c(Cl)cc1C", "Potency": "71 µM (active)"},
      {"smiles": "CO/N=C(\\C(=O)O)c1csc(NC(=O)CCl)n1", "activity change, negative = inhibition": "25% [at 52.9 µM]"},
      {"smiles": "Cc1ccccc1C#N", "activity change, negative = inhibition": "-2.14%"},
      {"smiles": "CCOC(=O)c1ccc(N(C)C)cc1", "Potency": "22.4 µM (active)"},
      {"smiles": "O=C(O)CCCCCCCCCC(=O)O", "activity change, negative = inhibition": "-20%"},
      {"smiles": "O=C(O)Cc1ccccc1Oc1ccc(Cl)cc1Cl", "activity change, negative = inhibition": "0.0902% [at 52.9 µM]"},
      {"smiles": "Clc1cc(Cl)c(Cl)c(Cl)c1Cl", "activity change, negative = inhibition": "4.5%"},
      {"smiles": "CCCCCCCCCCCCCCCCN(C)C", "activity change, negative = inhibition": "-5.94% [at 10.5 µM]"},
      {"smiles": "CCOC(=O)CC", "activity change, negative = inhibition": "-4.61%"},
      {"smiles": "Cc1ccc2cccnc2c1", "activity change, negative = inhibition": "-20.5%"},
      {"smiles": "CC(O)C(CO)C(C)O", "note": "(stereo unspecified)", "Potency": "80.6 µM (active)"},
      {"smiles": "CCCCCCC(=O)c1ccccc1", "activity change, negative = inhibition": "4.39%"},
      {"smiles": "CCCCC(CC)COC(=O)CC#N", "note": "(stereo unspecified)", "Potency": "39.9 µM (active)"},
      {"smiles": "CC(=O)c1ccc(O)c(C(N)=O)c1", "activity change, negative = inhibition": "-12.8% [at 52.9 µM]"},
      {"smiles": "CC(=O)OC/C=C(/C)CCC=C(C)C", "activity change, negative = inhibition": "0.0868%"},
      {"smiles": "C=CC(=O)CC", "activity change, negative = inhibition": "15.5%"},
      {"smiles": "COCCCOc1cc(C[C@@H](C[C@H](N)[C@@H](O)C[C@H](C(=O)NCC(C)(C)C(N)=O)C(C)C)C(C)C)ccc1OC", "activity change, negative = inhibition": "13.9% [at 52.9 µM]"},
      {"smiles": "CCCc1ccc(O)c(OC)c1", "activity change, negative = inhibition": "-9.9%"}
    ]},
    {"target": "Cytochrome P450 2C9 (Homo sapiens) (UniProt P11712)", "sequence (P11712 whole entry, looked up)": "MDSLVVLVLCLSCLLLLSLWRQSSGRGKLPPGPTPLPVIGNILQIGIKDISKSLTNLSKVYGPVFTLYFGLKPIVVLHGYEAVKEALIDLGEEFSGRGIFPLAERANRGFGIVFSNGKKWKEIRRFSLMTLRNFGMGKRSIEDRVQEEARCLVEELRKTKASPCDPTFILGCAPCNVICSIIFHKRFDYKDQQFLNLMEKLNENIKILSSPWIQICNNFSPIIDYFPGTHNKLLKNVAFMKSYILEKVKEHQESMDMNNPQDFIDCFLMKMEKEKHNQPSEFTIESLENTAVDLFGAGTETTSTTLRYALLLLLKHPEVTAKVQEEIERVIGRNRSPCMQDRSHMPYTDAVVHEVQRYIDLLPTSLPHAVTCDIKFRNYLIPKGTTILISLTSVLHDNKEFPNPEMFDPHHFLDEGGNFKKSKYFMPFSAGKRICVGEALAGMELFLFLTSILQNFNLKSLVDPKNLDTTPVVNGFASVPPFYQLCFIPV", "assay": "Cytochrome P450 Family 2 Subfamily C Member 9 (CYP2C9) small molecule antagonists: luciferase reporter qHTS assay (AID 1671198); note: nearly all actives have a fitted effect of over 50% in size", "settings": "P450-Glo CYP2C9 enzyme assay, luciferin luminescence; series mostly up to 115 µM; activity change, negative = inhibition: at the top concentration", "how_it_was_run": "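Enzyme-substrate mix preincubated with compound 10 min at room temperature; reaction started with NADPH regeneration solution, 1 h 37C. Luminescent luciferin product read after 20 min detection reagent.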", "values": [
      {"smiles": "CC(=O)Nc1ccc(S(=O)(=O)Nc2cc(C)on2)cc1", "activity change, negative = inhibition": "-7.09% [at 53 µM]"},
      {"smiles": "CCCCS", "activity change, negative = inhibition": "1.27%"},
      {"smiles": "Cc1cc2c(cc1CC(=O)c1sccc1S(=O)(=O)Nc1onc(C)c1Cl)OCO2", "Potency": "8.71 µM (active)"},
      {"smiles": "COCc1nnc(-c2ccc[n+]([O-])c2)n1-c1c(Cl)c(Cl)cc2[nH]c(=O)c(=O)[nH]c12", "activity change, negative = inhibition": "-9.66%"},
      {"smiles": "Cc1ccc(Br)cc1", "activity change, negative = inhibition": "-9.53%"},
      {"smiles": "CCCC(=O)OC", "activity change, negative = inhibition": "-11.1%"},
      {"smiles": "c1coc(Cn2cccc2)c1", "activity change, negative = inhibition": "-19.2%"},
      {"smiles": "CCOC(=O)[C@H](CCc1ccccc1)N[C@H]1CS[C@H](c2cccs2)CN(CC(=O)O)C1=O", "activity change, negative = inhibition": "-14.5% [at 53 µM]"},
      {"smiles": "COc1ccc(Cl)cc1C", "Potency": "84.7 µM (active)"},
      {"smiles": "CCC(=O)OCCOc1ccccc1", "activity change, negative = inhibition": "-62.6%"},
      {"smiles": "Cc1cc(O)c(Cl)cc1C", "activity change, negative = inhibition": "89.3%"},
      {"smiles": "NNC(=O)OCc1ccccc1", "Potency": "56.4 µM (active)"},
      {"smiles": "CO/N=C(\\C(=O)O)c1csc(NC(=O)CCl)n1", "activity change, negative = inhibition": "-6.27% [at 53 µM]"}
    ]}
  ]
}
